Source: PubChem BioAssay (NCI)
Compounds without any hit were thinned out: in the full panel of roughly 83,000, 20% have a hit.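 Treatment: one concentration, 48 hours, 96-well format. Scoring: percent growth, with anything below 10 considered active.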 Active and inactive are the calls of the source.

Tests used:
Experiment in all cases: NCI-60 one-dose screen, 48 h (100 = growth as untreated, 0 = no growth, -100 = all killed)
Conditions in all cases: 10 µM unless noted
DU-145 prostate = test system: DU-145 prostate
K-562 leukemia = test system: K-562 leukemia
MALME-3M melanoma = test system: MALME-3M melanoma
MDA-MB-231 breast = test system: MDA-MB-231 breast
RXF 393 renal = test system: RXF 393 renal
SF-268 CNS = test system: SF-268 CNS
SF-295 CNS = test system: SF-295 CNS
SF-539 CNS = test system: SF-539 CNS
M14 melanoma = test system: M14 melanoma
HCT-15 colon = test system: HCT-15 colon
HT29 colon = test system: HT29 colon
SNB-75 CNS = test system: SNB-75 CNS
SNB-19 CNS = test system: SNB-19 CNS
U251 CNS = test system: U251 CNS
PC-3 prostate = test system: PC-3 prostate
SK-MEL-5 melanoma = test system: SK-MEL-5 melanoma
LOX IMVI melanoma = test system: LOX IMVI melanoma
SK-MEL-28 melanoma = test system: SK-MEL-28 melanoma

Measured: growth

COc1ccc(-c2nc(Nc3ccc(-c4nc5ccccc5[nH]4)cc3)nc(N3CCOCC3)n2)cc1
active: K-562 leukemia -22% | MALME-3M melanoma -65.7% | MDA-MB-231 breast 5.74% | RXF 393 renal -67.5% | SF-295 CNS -63.5% | SF-539 CNS 0.307% | M14 melanoma -7.64% | HCT-15 colon -62.2% | HT29 colon -23.1% | SNB-75 CNS -19.2% | U251 CNS 6.38% | PC-3 prostate 2.31% | SK-MEL-5 melanoma -90.7% | LOX IMVI melanoma -75.6% | SK-MEL-28 melanoma -34%
inactive: DU-145 prostate 38.5% | SF-268 CNS 34.1% | SNB-19 CNS 17.5%

Cn1c(=O)c2c(nc(Br)n2CC(=O)Nc2ccc(F)cc2)n(C)c1=O
inactive: DU-145 prostate 109% | K-562 leukemia 104% | MALME-3M melanoma 103% | MDA-MB-231 breast 90.1% | RXF 393 renal 108% | SF-268 CNS 108% | SF-295 CNS 108% | SF-539 CNS 100% | M14 melanoma 99.7% | HCT-15 colon 115% | HT29 colon 97.8% | SNB-75 CNS 83.4% | SNB-19 CNS 97.5% | U251 CNS 100% | PC-3 prostate 75.5% | SK-MEL-5 melanoma 104% | LOX IMVI melanoma 96.7% | SK-MEL-28 melanoma 118%

NC(=O)NCC1CCCCC1
inactive: DU-145 prostate 104% | K-562 leukemia 102% | MALME-3M melanoma 99.3% | MDA-MB-231 breast 108% | RXF 393 renal 101% | SF-268 CNS 99.1% | SF-295 CNS 93.1% | SF-539 CNS 91.4% | M14 melanoma 104% | HCT-15 colon 94.5% | HT29 colon 102% | SNB-75 CNS 90.7% | SNB-19 CNS 115% | U251 CNS 104% | PC-3 prostate 104% | SK-MEL-5 melanoma 109% | LOX IMVI melanoma 94.1% | SK-MEL-28 melanoma 110%

CCC(c1ccc(OC)cc1)C(CC)c1ccc(O)c(CN2CCCCC2)c1 (stereo unspecified)
inactive: DU-145 prostate 86.6% | K-562 leukemia 15.4% | MALME-3M melanoma 28.1% | MDA-MB-231 breast 77.6% | RXF 393 renal 53.7% | SF-268 CNS 86.1% | SF-295 CNS 78.9% | SF-539 CNS 69.3% | M14 melanoma 44.3% | HCT-15 colon 33.6% | HT29 colon 24.7% | SNB-75 CNS 94.5% | SNB-19 CNS 90.6% | U251 CNS 72.8% | PC-3 prostate 54.3% | SK-MEL-5 melanoma 30.6% | LOX IMVI melanoma 75.9% | SK-MEL-28 melanoma 41.6%

COc1cccc(-c2nn(-c3ccccc3)cc2-c2ccnc(NCCCNS(=O)(=O)c3cccc(F)c3)c2)c1
inactive: DU-145 prostate 53.6% | MALME-3M melanoma 35.1% | RXF 393 renal 15.8% | SF-268 CNS 46.8% | SF-539 CNS 51.9% | M14 melanoma 21% | HCT-15 colon 21.9% | HT29 colon 15.1% | SNB-75 CNS 55.4% | SNB-19 CNS 42.8% | U251 CNS 27.5% | PC-3 prostate 11.9% | LOX IMVI melanoma 27.5%
active: K-562 leukemia 6.28% | MDA-MB-231 breast 5.9% | SF-295 CNS 7.99% | SK-MEL-5 melanoma -45.6%

COC(=O)[C@]12CC[C@@H](C)[C@H](C)[C@@H]1C1=CC[C@@H]3[C@@]4(C)C=C(O)C(=O)C(C)=C4CC[C@@]3(C)[C@]1(C)CC2
inactive: DU-145 prostate 54.4% | K-562 leukemia 19.3% | MALME-3M melanoma 86.2% | RXF 393 renal 27.6% | SF-268 CNS 60% | SF-295 CNS 34.7% | SF-539 CNS 32.3% | M14 melanoma 24.9% | HCT-15 colon 25.2% | HT29 colon 11.7% | SNB-75 CNS 63% | SNB-19 CNS 59.9% | U251 CNS 43.4% | PC-3 prostate 12.7% | SK-MEL-5 melanoma 29.5% | LOX IMVI melanoma 16.5%
active: MDA-MB-231 breast 5.7%

c1ccc(-c2nc(Nc3ccc(-c4nc5ccccc5[nH]4)cc3)nc(N3CCOCC3)n2)cc1
active: DU-145 prostate -27.8% | K-562 leukemia -30.1% | MALME-3M melanoma -77.3% | MDA-MB-231 breast -63.3% | RXF 393 renal -75.1% | SF-268 CNS -43.4% | SF-295 CNS -76.4% | SF-539 CNS -76.8% | M14 melanoma -80.7% | HCT-15 colon -68.9% | HT29 colon -59.9% | SNB-75 CNS -89.6% | SNB-19 CNS -18.6% | U251 CNS -67.5% | PC-3 prostate -35.5% | SK-MEL-5 melanoma -95.4% | LOX IMVI melanoma -89% | SK-MEL-28 melanoma -82.9%

Cc1cc(C)c(NC(=O)c2sc3nc4c(cc3c2N)CCCC4)c(C)c1
inactive: DU-145 prostate 70.3% | K-562 leukemia 12.4% | MALME-3M melanoma 44.7% | MDA-MB-231 breast 71.8% | RXF 393 renal 57.9% | SF-268 CNS 48.8% | SF-295 CNS 29.2% | SF-539 CNS 26.9% | M14 melanoma 24.5% | HCT-15 colon 32.1% | HT29 colon 13.9% | SNB-75 CNS 18.5% | SNB-19 CNS 43.4% | U251 CNS 27.7% | PC-3 prostate 54% | LOX IMVI melanoma 37.6%

Nc1ccc(Cl)cn1
inactive: DU-145 prostate 106% | K-562 leukemia 107% | MALME-3M melanoma 99.7% | MDA-MB-231 breast 101% | RXF 393 renal 113% | SF-268 CNS 100% | SF-295 CNS 97.3% | SF-539 CNS 96.4% | M14 melanoma 105% | HCT-15 colon 98.6% | HT29 colon 96.9% | SNB-75 CNS 80.2% | SNB-19 CNS 107% | U251 CNS 94.3% | PC-3 prostate 90% | SK-MEL-5 melanoma 103% | LOX IMVI melanoma 92.7% | SK-MEL-28 melanoma 110%

O=Cc1nc2ccccc2[nH]1
inactive: DU-145 prostate 105% | K-562 leukemia 97.6% | MALME-3M melanoma 104% | MDA-MB-231 breast 94.9% | RXF 393 renal 112% | SF-268 CNS 104% | SF-295 CNS 101% | SF-539 CNS 97.5% | M14 melanoma 90.9% | HCT-15 colon 108% | HT29 colon 91% | SNB-75 CNS 80% | SNB-19 CNS 101% | U251 CNS 92.2% | PC-3 prostate 78.7% | SK-MEL-5 melanoma 102% | LOX IMVI melanoma 91.2% | SK-MEL-28 melanoma 116%

CC/C(=N/NC(N)=O)c1ccccc1
inactive: DU-145 prostate 108% | K-562 leukemia 101% | MALME-3M melanoma 105% | MDA-MB-231 breast 102% | RXF 393 renal 108% | SF-268 CNS 107% | SF-295 CNS 89.8% | SF-539 CNS 95.1% | M14 melanoma 106% | HCT-15 colon 91.2% | HT29 colon 104% | SNB-75 CNS 98% | SNB-19 CNS 108% | U251 CNS 102% | PC-3 prostate 102% | SK-MEL-5 melanoma 102% | LOX IMVI melanoma 99% | SK-MEL-28 melanoma 101%

COc1cccc(-c2nn(-c3ccccc3)cc2-c2ccnc(NCCCN)c2)c1
inactive: DU-145 prostate 75.6% | K-562 leukemia 16.8% | MALME-3M melanoma 70.2% | MDA-MB-231 breast 33.7% | RXF 393 renal 51.5% | SF-268 CNS 64% | SF-295 CNS 44.7% | SF-539 CNS 49.8% | M14 melanoma 26.1% | HCT-15 colon 56.7% | HT29 colon 86.2% | SNB-75 CNS 45.4% | SNB-19 CNS 48.9% | U251 CNS 38.9% | PC-3 prostate 47.7% | SK-MEL-5 melanoma 28.5% | LOX IMVI melanoma 54.8%

C[C@]12CC[C@@H]3c4ccc(O)cc4CC[C@H]3[C@@H]1C[C@H](O)[C@@H]2O
inactive: DU-145 prostate 94.9% | K-562 leukemia 118% | MALME-3M melanoma 95.8% | MDA-MB-231 breast 94.4% | RXF 393 renal 86.9% | SF-268 CNS 89.8% | SF-295 CNS 92.5% | SF-539 CNS 92.1% | M14 melanoma 90.9% | HCT-15 colon 97.3% | HT29 colon 109% | SNB-75 CNS 82% | SNB-19 CNS 102% | U251 CNS 100% | PC-3 prostate 92.4% | SK-MEL-5 melanoma 94.1% | LOX IMVI melanoma 92.4% | SK-MEL-28 melanoma 96.5%

COC(=O)[C@]12CC[C@@H](C)[C@H](C)[C@@H]1C1=CC[C@@H]3[C@@]4(C)C[C@@H](O)[C@H](O)[C@@](C)(CO)C4=CC[C@@]3(C)[C@]1(C)CC2
active: DU-145 prostate -41.4% | K-562 leukemia -22.8% | MALME-3M melanoma -74.8% | MDA-MB-231 breast -63.7% | RXF 393 renal -88.3% | SF-268 CNS -49.2% | SF-295 CNS -83.3% | SF-539 CNS -89.9% | M14 melanoma -68.1% | HCT-15 colon -60.8% | HT29 colon -36.6% | SNB-75 CNS -58.7% | SNB-19 CNS -80.4% | U251 CNS -85.4% | PC-3 prostate -85.1% | SK-MEL-5 melanoma -98.6% | LOX IMVI melanoma -100% | SK-MEL-28 melanoma -81%

Cc1ccc(N(CC(=O)Nc2ccc(S(=O)(=O)N3CCC(N4CCCC4)CC3)cc2)S(=O)(=O)c2ccc(Cl)cc2)cc1
active: DU-145 prostate 9.76% | K-562 leukemia -44.9% | MALME-3M melanoma -81.2% | MDA-MB-231 breast -42.9% | RXF 393 renal -70.8% | SF-295 CNS -64.5% | SF-539 CNS -89.7% | M14 melanoma -68.8% | HCT-15 colon -47.8% | HT29 colon -16.9% | U251 CNS -2.58% | SK-MEL-5 melanoma -97.6% | LOX IMVI melanoma -88.5% | SK-MEL-28 melanoma -68.3%
inactive: SF-268 CNS 34.8% | SNB-75 CNS 62.7% | SNB-19 CNS 40.6% | PC-3 prostate 12%

COC(=O)[C@]12CC[C@@H](C)[C@H](C)[C@@H]1C1=CC[C@@H]3[C@@]4(C)C[C@@H](OC(C)=O)[C@H](OC(C)=O)[C@@](C)(COC(C)=O)[C@@H]4[C@H](O)C[C@@]3(C)[C@]1(C)CC2
active: K-562 leukemia 8.42% | MALME-3M melanoma 5.25% | RXF 393 renal -22.1% | SF-295 CNS 7.96% | HCT-15 colon 7.64% | HT29 colon 2.23% | U251 CNS 7.43% | PC-3 prostate 4.25% | SK-MEL-5 melanoma -71.5% | LOX IMVI melanoma 2.68%
inactive: DU-145 prostate 20.3% | MDA-MB-231 breast 18.1% | SF-268 CNS 23.4% | SF-539 CNS 15.4% | M14 melanoma 14.2% | SNB-75 CNS 34.6% | SNB-19 CNS 24.2% | SK-MEL-28 melanoma 38.6%

CC(Cc1ccco1)C(=O)NC(N)=O (stereo unspecified)
inactive: DU-145 prostate 109% | K-562 leukemia 110% | MALME-3M melanoma 103% | MDA-MB-231 breast 110% | RXF 393 renal 96.7% | SF-268 CNS 104% | SF-295 CNS 94.6% | SF-539 CNS 97.8% | M14 melanoma 101% | HCT-15 colon 99.3% | HT29 colon 102% | SNB-75 CNS 91.8% | SNB-19 CNS 105% | U251 CNS 108% | PC-3 prostate 98.4% | SK-MEL-5 melanoma 98.6% | LOX IMVI melanoma 97.4% | SK-MEL-28 melanoma 105%
